# Tau ThT inhib = inhibitors of human tau fibril formation, thioflavin T binding; recombinant tau K18 P301L, heparin-induced fibrillization, ThT fluorescence; Potency, µM (doses to about 57.4 µM), without a hit: at the highest dose activity, negative = inhibition, usual class: inhibitors; 270,000 tested, 2.1% active; AID 1460; further: nearly all actives have a fitted effect of over 55% in size
# Target sequence (P10636 561-689 P618L limits assumed): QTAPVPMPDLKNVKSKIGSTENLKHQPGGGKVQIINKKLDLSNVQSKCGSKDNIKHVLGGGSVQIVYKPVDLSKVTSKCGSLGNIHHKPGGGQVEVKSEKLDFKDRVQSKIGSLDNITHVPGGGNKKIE
#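 Recombinant human tau K18 fragment […] carrying P301L, 15 uM unlabeled plus 0.24 uM Alexa 594-labeled, was fibrillized with 20 uM heparin in 100 mM sodium acetate pH 7 for 6 hr at 37 C; 30 uM ThT fluorescence read after 1 hr.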
# TRb SRC2 PPI = inhibitors of human thyroid hormone receptor beta-SRC2 interaction. TRbeta-SRC2 peptide binding, fluorescence polarization; receptor liganded with 1 µM T3. 280,000 tested, 0.065% active. AID 1469. Potency, µM (series often up to 106 µM), for inactives: top-dose activity change, negative = inhibition, most hits filed as inhibitors;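 further: plate controls were bound peptide for no effect and peptide without receptor for full effect; nearly all actives have a fitted effect of over 50% in size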
# Target sequence (P10828 whole entry, looked up): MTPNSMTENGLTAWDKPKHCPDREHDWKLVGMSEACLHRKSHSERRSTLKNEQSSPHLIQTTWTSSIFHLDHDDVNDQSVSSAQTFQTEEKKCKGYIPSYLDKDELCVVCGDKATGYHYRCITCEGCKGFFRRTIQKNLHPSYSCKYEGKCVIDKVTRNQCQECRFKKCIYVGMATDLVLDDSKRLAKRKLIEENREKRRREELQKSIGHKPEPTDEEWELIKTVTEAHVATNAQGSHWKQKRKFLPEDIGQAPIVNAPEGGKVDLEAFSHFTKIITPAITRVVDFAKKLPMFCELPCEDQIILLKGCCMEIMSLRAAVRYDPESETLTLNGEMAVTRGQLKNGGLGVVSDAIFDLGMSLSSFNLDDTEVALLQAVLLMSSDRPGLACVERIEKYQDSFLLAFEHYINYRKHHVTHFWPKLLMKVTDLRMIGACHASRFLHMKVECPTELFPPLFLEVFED
#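 Fluorescence polarization of 20 nM Texas Red SRC2 peptide (20-aa NR interaction domain) bound to 0.6 uM human TRb ligand-binding domain, with 1 uM T3, after 5 hr at ambient temperature; inhibition seen as decreased polarization.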
# TR SRC2 fluor cs = Texas Red fluorescence interference in TRb-SRC2 counter-screen; 280,000 tested, 0.29% active; Potency, µM (series often up to 106 µM), without a hit: top-dose fluorescence change, negative = quenching; TRb/SRC2 Texas Red total fluorescence interference; active means well fitted curve in either direction with a large enough effect; inconclusive means small, poorly fitted or top-dose-only effect
#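 Human TRβ ligand-binding domain (0.6 uM) and Texas Red SRC2 peptide (20 nM) in Tris buffer with 1 uM T3 and 5% DMSO were incubated with pinned compound for 5 hr at ambient temperature. Total fluorescence was computed as S + 2P (555/632 nm).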
# Tau FP inhib = inhibitors of human tau fibril formation; Potency, µM (series often up to 57.7 µM), for inactives: top-dose activity, negative = inhibition, actives largely listed as inhibitors; K18 P301L tau heparin fibrillization, Alexa594 FP, 6 h; 280,000 tested, 0.39% active; further: nearly all actives have a fitted effect of over 55% in size
#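 Heparin (20 uM) drove fibril formation of recombinant tau K18 P301L, 15 uM unlabeled with 0.24 uM Alexa 594 label, for 6 hr at 37 C in 100 mM sodium acetate pH 7. Fluorescence polarization (555/632 nm) read 1 hr after 30 uM ThT.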
# Tau fluor counter = counter-screen for tau fibril formation inhibitors; tau K18 P301L (four-repeat tau fragment) Alexa594 fluorescence, heparin fibrillization; Potency, µM (titrated, usually from 57.7 µM), for the others: at the top dose activity change, negative = decrease; 280,000 tested, 0.93% active; AID 1463; further: nearly all actives have a fitted effect of over 55% in size
#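 Human K18 P301L tau (15 uM unlabeled plus 0.24 uM Alexa 594-labeled, final) in 100 mM sodium acetate pH 7 was mixed with compound and 20 uM heparin and incubated 6 hr at 37 C.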
# * = called active by the depositor; ? = inconclusive; . = no result given; [ ] = dose if it differs, or a comment. The list is not random: actives were taken first. Their share in the collection is about 3.1%. Unless noted, the call rests on the fitted dose curve; in most records, active means well fitted curve in the direction sought with a large enough effect; inconclusive means small, poorly fitted or top-dose-only effect, or another doubt; inactive means no such curve, though single readings can be large; an effect the other way counts as inactive or inconclusive. Unless noted, on the % scale 0 is the no-effect control and ±100 the full control effect; potency means the concentration at half of the fitted maximal effect.
SMILES,Tau ThT inhib,TRb SRC2 PPI,TR SRC2 fluor cs,Tau FP inhib,Tau fluor counter
C=C1c2cccc(O)c2C(O)=C2C(=O)[C@]3(O)C(O)=C(C(N)=O)C(=O)[C@@H](N(C)C)[C@@H]3[C@@H](O)[C@H]12,?,-8.9%,31.6µM*[quencher],?,?
CC(=O)Nc1ccc(Nc2ncnc(N)c2[N+](=O)[O-])cc1,-8.7%,4.9%,0.9%,-2.0%,10.8%
COCCCn1c(SCC(=O)Nc2ccc(F)cc2)nc2c(sc3ccccc32)c1=O,14.1%,1.5%,-2.9%,-3.7%,-0.9%
Cc1cccc(C2=NN(c3ccc(Br)cc3)[C@@H](C(=O)N3CCOC3=O)[C@@H]2c2ccc(Cl)cc2)c1,-3.2%,-0.9%,-0.2%,-7.4%,?
CC(C)CC(=O)Nc1nnc(S(=O)(=O)N(CC(C)C)c2ccccc2)s1,?,-6.6%,6.0%,-2.8%,-1.7%
CC(=O)Nc1ccc(N(C(=O)CNC(=O)c2ccco2)C(C(=O)NCc2ccco2)c2ccccc2)cc1 (stereo not given),.,3.8%,2.0%,2.1%,-0.5%
CCCCOC(=O)c1ccc(NC(=O)Cc2coc3ccc(C(C)C)cc23)cc1,?,-4.6%,7.2%,?,?
CCCSC1=C(C#N)C(c2cc(OC)ccc2OC)CC(=O)N1 (stereo not given),-3.8%,3.6%,-1.8%,1.6%,-5.8%
CCN(C(=O)c1coc(=O)c(Br)c1)c1ccc2c(c1)OCO2,22.4µM*,-8.1%,-0.4%,?,?
CCOC(=O)CC1=NN(c2ccccc2)C(=O)/C1=C\c1ccc(N(C)C)cc1,25.1µM*,8.2%,-2.4%,9.4%,?
CCOc1cc(/C=C2\C(=O)N(CCc3ccc(OC)c(OC)c3)C(C)=C2C(=O)OC)ccc1O,28.2µM*,0.2%,2.8%,?,?
COCCCNC(=O)C(=O)NCC(c1ccc2c(c1)OCO2)N1CCOCC1 (stereo not given),4.6%,7.3%,-2.4%,-7.7%,-1.6%
COc1ccc(C(c2c(O)ccc3ccccc23)N2CCOCC2)c(OC)c1 (stereo not given),11.2µM*,-1.0%,-0.5%,-1.1%,-25.9%
CN(C)c1ccc(/C=C2\CCC/C(=C\c3ccccc3)C2=O)cc1,2µM*,-7.0%,1.4%,-2.4%,?
CCCCOc1ccc(C(=O)Nc2nnc3n2CCS3)cc1,-10.3%,0.7%,-27.7%,-8.0%,-7.9%
COc1ccc(C)cc1NC(=O)NCc1ccc2c(c1)CCN2C(=O)c1ccccc1,-11.6%,-6.7%,-1.0%,1.9%,-24.0%
Cc1ccc(C)c(N=Nc2ccc(O)c3ncccc23)c1,?,-6.8%,0.9%,14.7%,-26.2%
O=c1c2c3c(sc2ncn1/N=C/c1ccc([N+](=O)[O-])o1)CCCC3,20µM*,-2.9%,0.8%,-15.4%,?
COc1ccccc1NS(=O)(=O)c1ccc(N/N=C/c2ccccc2OCC(=O)O)c([N+](=O)[O-])c1,10µM*,3.3%,-16.1%,1.2%,?
CCOc1cc(CNS(=O)(=O)c2ccc3c(c2)CC(=O)N3C)cc(OCC)c1OCC,0.9%,-11.6%,17.8µM*[quencher],4.8%,4.2%
Cc1cc(C)cc(OCCSc2nc3ccc(NC(=O)c4cccs4)cc3s2)c1,7.3%,9.7%,-19.6%,7.08µM*,?
CC(C)COc1ccc(/C=C2/Sc3ccccc3C2=O)cc1,4.47µM*,3.8%,-0.2%,12.0%,-5.3%
Cc1ccccc1NS(=O)(=O)c1cc(C(=O)Nc2cccc([N+](=O)[O-])c2)ccc1C,?,5.9%,-2.5%,-13.2%,14.1µM*[quencher]
Cc1cc(/C=N/n2c(COc3ccccc3)nc3ccccc3c2=O)c(O)c([N+](=O)[O-])c1,11.2µM*,8.9%,-7.0%,13.8%,?
COc1cc2cc(CN(Cc3nnnn3Cc3ccco3)C3CCCCC3)c(=O)[nH]c2cc1OC,15.8µM*,-13.3%,-16.4%,?,?
SMILES,Tau ThT inhib,TRb SRC2 PPI,TR SRC2 fluor cs,Tau FP inhib,Tau fluor counter
O=C(COc1ccc(/C=N/NS(=O)(=O)c2ccccc2)cc1)Nc1cccc(Cl)c1,?,-0.3%,-5.4%,8.4%,15.8µM*[quencher]
CC1(OC(=O)c2ccc(Cl)nc2)C(=O)C=C2C=C(C3CC3)OC=C2C1=O (stereo not given),-15.4%,-9.2%,10.3%,-5.1%,-11.5%
O=C(c1ccccc1)c1ccc2nc(-c3ccc(NC(=O)c4ccccc4Br)cc3)[nH]c2c1,?,6.0%,0.7%,?,?
COc1ccc(NC(=O)COCc2cc(-c3ccc4c(c3)OCO4)on2)cc1,?,-7.0%,-2.7%,?,-14.4%
O=c1c(N2CCN(c3ccc(F)cc3)CC2)csc2ccc(F)cc12,5.01µM*,7.2%,1.0%,?,?
CC1=NN(c2ccccc2)C(=O)/C1=C/N(C)C,-8.9%,-15.7%,-2.0%,-11.9%,-5.0%
Cc1ccc(NC(=O)c2c(C)oc3ccc(O)c(CN4CCCCC4)c23)cc1,-4.5%,-1.5%,-13.1%,-0.9%,-9.0%
Cc1ccc(S(=O)(=O)c2nnn3c2nc(Nc2ccc(C(C)C)cc2)c2sccc23)cc1C,15.9%,6.9%,-1.5%,12.6µM*,?
Oc1c(Br)cc(Cl)cc1C=Nc1ccc(N2CCOCC2)cc1,15.8µM*,-0.7%,4.7%,-18.3%,-18.4%
CCc1ccccc1N1CC(c2nc3ccccc3n2CC(C)C)CC1=O (stereo not given),-1.7%,-4.3%,0.0%,4.6%,-2.7%
C=C1CCN(C(C(=O)O)C(C)C)S(=O)(=O)c2ccccc21 (stereo not given),.,5.4%,-1.4%,.,.
COc1ccc(-c2cc(C)no2)cc1S(=O)(=O)NCc1cccs1,-1.0%,0.5%,0.0%,-8.5%,-17.5%
CCc1ccc(-n2c(=O)c3cccnc3n2CC(=O)Nc2cc(F)ccc2F)cc1,1.8%,-5.2%,2.1%,?,-27.9%
CCC1CN(C(=O)N2CCC(C(=O)NCCCc3ccccc3)CC2)c2ccccc2O1 (stereo not given),-19.0%,0.2%,-0.7%,13.4%,8.91µM*[quencher]
COC(=O)c1cc2oc(C)cc2n1Cc1ccc(Cl)cc1,?,5.5%,-1.6%,-10.5%,-12.3%

# Assay outcomes deposited in PubChem BioAssay by National Center for Advancing Translational Sciences (NCATS).
